# Screening data as filed in PubChem.
# Cycloheximide cs: Cycloheximide Counterscreen for Small Molecule Inhibitors of Shiga Toxin. cell reporter, cycloheximide protein synthesis inhibition counterscreen. actives 12% (n = 300,000). max response, %. AID 2314, 2010; in the data active = max response mostly above about 13%, no sharp cut-off; inactive = mostly below about 14%; note: read at 38.3 µM for the half of the compounds with a filed dose; 0% is about no effect
# Pf growth 48h: Primary qHTS for delayed death inhibitors of the malarial parasite plastid, 48 hour incubation. P. falciparum luciferase growth in erythrocytes, 48 h. Potency, µM (series often up to 28.7 µM), for inactives: top-dose activity change, negative = inhibition, hits mostly inhibitors. actives 5.9% (n = 310,000). AID 504832, 2011; note: potency is the fitted concentration of half-maximal effect; % is set by controls: 0 for no effect and ±100 for the full control effect
#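 Growth was read as firefly luciferase luminescence after a 48 h, 37 C, 5% CO2 exposure of compounds to reporter-bearing P. falciparum cultures (0.1% parasitemia, 2% hematocrit final) in Albumax-supplemented RPMI 1640.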
# Shiga inhibitor: A qHTS for Small Molecule Inhibitors of Shiga Toxin; Vero cells, Shiga toxin protein synthesis inhibition reporter; inhibition, % at 38.7 µM; actives 9.2% (n = 290,000); AID 2315, 2010; in the data active = inhibition mostly above about 28%, no sharp cut-off; inactive = mostly below about 43%; note: 0% is about no effect
# HCMV antiviral: qHTS Assay for inhibitors of the human cytomegalovirus (HCMV). HFF cells, HCMV-luciferase reporter, 72 h; active compounds read low. activity change, negative = inhibition, % at 57.5 µM. actives 4.5% (n = 410,000); in the data active = activity change below about -60%; inconclusive = no clear call, values can overlap the other calls; inactive = above about -39%; note: % is set by controls: 0 for no effect and ±100 for the full control effect
#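 Compounds were evaluated in HFFs infected with an HCMV luciferase reporter virus (MOI 1 PFU/cell). Luciferase in lysates collected 72 h post infection served as the replication measure.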
# Pf growth 96h: Primary qHTS for delayed death inhibitors of the malarial parasite plastid, 96 hour incubation; P. falciparum luciferase reporter growth, 96 h; actives 6.9% (n = 320,000); Potency, µM (titrated, usually from 28.7 µM), for the others: top-dose activity change, negative = inhibition, hits mostly inhibitors; AID 504834, 2011; note: potency is the fitted concentration of half-maximal effect; % is set by controls: 0 for no effect and ±100 for the full control effect
#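 Two-generation exposure (96 h) targets delayed-death phenotype. Reporter parasites carrying integrated firefly luciferase, in red cells at 2% hematocrit and 0.05% parasitemia final, kept at 37 C, 5% CO2; luminescence loss indicates inhibition.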
# * marks the source's active call; other numbers are inactive results; i = inactive; ? = inconclusive; nt = no result given; + = active, no number; ! = not confirmed by another sample; [ ] = remark or other dose. Hits are enriched below; roughly 20% of the tested compounds scored in any of these assays. Unless noted, calls come from the whole dose curve; as a rule, active = well fitted inhibition curve with a large enough effect; inconclusive = small, poorly fitted or top-dose-only effect, or another doubt; inactive = no such curve, though single readings can be large or run the other way.
SMILES,Cycloheximide cs,Pf growth 48h,Shiga inhibitor,HCMV antiviral,Pf growth 96h
Cn1cc(C(=O)NC2CCCCCCC2)c(=O)c2cc(S(=O)(=O)N3CCCC3)ccc21,-4,?,-12,-24,8.3µM*
CCC(NC(=O)c1ccc2nc(Cc3ccc(OC)cc3)oc2c1)c1ccncc1 (configuration not stated),31,-18%,-2,+,?
O=C1c2ccccc2C(=O)N1OS(=O)(=O)c1ccc(F)cc1,11,18%,5,-7,24%
COc1cc(NC(=O)CSc2ccc(-c3ccccn3)nn2)cc(OC)c1,10,?,10,?,?
COCCOC(=O)c1c(C)oc2ccc(OS(C)(=O)=O)cc12,21*,37%,18,-6,-21%
CCN(CC)c1ccc(/C=N/NC(=S)NCc2ccccc2)cc1,-5,13µM*,-9,-5,9.3µM*
COc1cccc(OCc2cc(C(=O)NCC3CCCCC3)no2)c1,35*,20%,38*,35,12µM*
COc1ccc2nc(C)cc(C(=O)O)c2c1,-1,?,-2,-23,nt
Cn1nc(C(F)(F)F)c2cc(C(=O)Nc3ccc(C(F)(F)F)cc3)sc21,0,6.6µM*,8,-106*,?
CN(C)C(=S)NC(=O)C(c1ccccc1)c1ccccc1,-2,-14%,-3,-16,-57%[1.15 µM]
COc1cccc(/C=C(/C(=O)OCC(=O)NC2CCCC(C)C2C)c2ccccc2)c1 (configuration not stated),-4,13µM*,-4,?,?
O[C@H]1CN(CC2CCCCC2)[C@@H](c2ccccc2)C[C@@H]1n1cc(C2CC2)nn1,nt,nt,nt,-22,nt
COc1ccc(CCC(C)N(C)Cc2ccccc2)cc1 (configuration not stated),-2,7%,-13,26,?
Nc1nc(-c2cccc(Br)c2)cs1,46*,nt,82*,38,92%
CC(C)CCNC(=O)c1cnc2sc(N3CCCCCC3)nn2c1=O,nt,nt,nt,-16,nt
CCOC(=O)C1=C(C)N=c2s/c(=C\c3ccc(OCC(=O)O)cc3)c(=O)n2C1c1ccccc1 (configuration not stated),-1,7.4µM*,-1,-29,10µM*
Cc1ccc(S(=O)(=O)Nc2cc3c(cc2Cl)n(C)c(=O)c(=O)n3C)cc1,nt,nt,nt,6,nt
CCn1nnc(NC(=O)c2cccc(-c3cc4ccccc4oc3=O)c2)n1,40*,45%,73*,123,nt
c1ccc2c(N3CCCCC3)ncnc2c1,-2,3%,-15,-91*,58%
COCCN(CC1CCCN(C2Cc3ccccc3C2)C1)C(=O)CSC (configuration not stated),3,?,6,46,?
O=C(COC(=O)/C=C/c1ccc(OC(F)F)cc1)NCc1cccs1,11,11%,10,-64*,-47%
CCC(C)C(NC(=O)CCC(=O)OCC(=O)[C@@]1(O)CCC2[C@@H]3CCC4=CC(=O)C=C[C@]4(C)C3[C@@H](O)C[C@@]21C)C(=O)O (some centres not stated),2,3.7µM*,1,51,?
O=C(CC(c1cccs1)N1Cc2ccccc2C1=O)Nc1ccc(F)c(Cl)c1 (configuration not stated),nt,nt,nt,-24,nt
COc1ccccc1C1NC(=O)CCC1[N+](=O)[O-] (configuration not stated),2,-2%,19,-2,-7%
CCCc1cc(=O)[nH]c(SCC(=O)Nc2sc3c(c2C#N)CCC(C)C3)n1 (configuration not stated),4,8%,-2,-61*,3%
SMILES,Cycloheximide cs,Pf growth 48h,Shiga inhibitor,HCMV antiviral,Pf growth 96h
O=C(OCC(=O)N1CCCCCC1)c1ccc([N+](=O)[O-])cc1Cl,15*,?,27,-9,-11%
C/C(CC(=O)Nc1ccc(Cl)c(C(F)(F)F)c1)=N\NC(N)=S,20*,45%,73,-27,35%
CCCn1c(NC(=O)C2COc3ccccc3O2)nc2ccccc21 (configuration not stated),-2,9.3µM*,-5,-27,?
CCCC(=O)N1CCC1(C)C(=O)Nc1cc(C)ccc1C (configuration not stated),nt,nt,nt,-10,nt
Cn1c(=O)c2cc(C(=O)N3CCN(c4cccc(C(F)(F)F)c4)CC3)sc2c2ccccc21,nt,nt,nt,5,nt
CC(C[N+](C)(C)C)OC(=O)C1(c2ccccc2)CCCC1 (configuration not stated),3,10µM*,-11,-12,?
COc1cccc(-c2nn(-c3ccccc3)cc2C(=O)Nc2nccs2)c1,8,7.4µM*,12,?,?
Cc1cc(C)n2ncc(C(=O)Nc3ccc4c(c3)OCO4)c2n1,-2,7%,26,-16,?
Cc1ccccc1NC(=O)Cn1c(=O)sc2ccccc21,1,-17%,34,135,33%
CCCc1cc(C(=O)Cc2ccc(F)cc2)c(O)cc1O,-2,-15%,7,-20,nt
CC(C)(C)OC(=O)C[C@H]1C/C=C\C[C@@H](CC(=O)N[C@@H](CO)Cc2ccccc2)C(=O)NCCOC1=O,nt,nt,nt,-9,nt
Cc1cc(N2CCN(C(=O)c3ccco3)CC2)c2ccccc2n1,0,-5%,-8,-13,-41%
CC(C)(C)OC(=O)C[C@@H]1C/C=C\C[C@H](CC(=O)NCCO)C(=O)NC[C@@H](c2ccccc2)OC1=O,nt,nt,nt,-18,nt
CC(NC(=O)C1CCN(C(=O)N2CCOc3ccc(Cl)cc32)CC1)c1ccccc1 (configuration not stated),nt,nt,nt,-1,nt
CC1CCN(c2nc(-c3ccncc3)nc3ccccc23)CC1,-3,4.1µM*,19,-18,4.7µM*
COc1ccc(Nc2nnc(SCC(=O)N3CCCC3)s2)cc1,1,nt,-3,34,?
CCOC(=O)Cc1csc(NC(=S)NC(=O)c2ccc([N+](=O)[O-])cc2)n1,2,4%,4,-32,72%
CCN(CC)CCN(C(=O)c1ccco1)c1nc2ccc(Br)cc2s1,nt,nt,nt,-21,nt
COc1cc(C2CC(=O)c3c([nH]c(C(=O)OC4CCCC4)c3C)C2)cc(OC)c1OC (configuration not stated),nt,nt,nt,-98*,nt
CCc1ccc(S(=O)(=O)N2c3ccc(C)cc3C3CN(C)CCC32)cc1 (configuration not stated),nt,10µM*,nt,?,?
C=CCn1c(O)c(CN2CCOCC2)c(C)c(C#N)c1=O,30*,2%,91*,nt,?
S=C(Nc1ccccc1)Nc1ccc(Br)cc1,15*,?,31,?,-4%
COc1cc2nc(Nc3ccc(C)c(Cl)c3)nc(N)c2cc1OC,11,0.59µM*,20,-36,41%
Cc1ccc(Nc2nc(N)nc(CSc3nnc(-c4ccncc4)o3)n2)cc1,14*,15%,48*,37,nt
COc1ccc(-c2noc(-c3ccc4c(c3)OCO4)n2)cc1,14*,27%,18,78,?
